PubChem BioAssay (NCATS)
Records with an inconclusive call do not appear. A call without a number means that no potency is given here. Values without a mark were called inactive. Activity calls are given as the source filed them. Calls come from the whole dose curve; as a rule, active = well fitted inhibition curve with a large enough effect; inconclusive = small, poorly fitted or top-dose-only effect; inactive = flat fitted curve, though single readings scatter. Where a SMILES comes first, the peptide text is derived from it. Bridges are numbered along the chain shown (N, C = ends).

Biological target: Glutathione peroxidase 1 (Homo sapiens) (UniProt P07203)
Sequence (P07203 whole entry, looked up): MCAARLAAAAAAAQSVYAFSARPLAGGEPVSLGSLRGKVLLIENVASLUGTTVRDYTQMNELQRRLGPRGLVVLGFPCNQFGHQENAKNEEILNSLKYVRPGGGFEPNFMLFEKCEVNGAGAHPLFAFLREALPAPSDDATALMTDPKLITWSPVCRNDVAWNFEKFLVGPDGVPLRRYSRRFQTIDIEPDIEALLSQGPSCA
Experiment: Primary qHTS Assay for Inhibitors of Recombinant Selenoprotein Glutathione Peroxidase 1 (GPX1) (AID 1845191); note: nearly all actives have a fitted effect of over 65% in size
Details: recombinant GPX1, GR-coupled NADPH fluorescence, 15 min; series mostly up to 48.8 µM
Procedure, shortened: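 GR-coupled assay: compounds preincubated 30 min at room temperature with GPX1, then reaction started with CHP; final 10 nM GPX1, 1 mM GSH, 0.5 mM CHP, 0.5 mM NADPH, 100 nM GR, 0.01% BSA, pH 7.5 Tris buffer. NADPH fluorescence (340/450 nm) read at 0 and 15 min.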

Question: For `CCOC(=O)[C@H](CCc1ccccc1)N[C@H]1CCCN2CCC[C@@H](C(=O)O)N2C1=O`, which Potency is on record?
Answer: inactive

Question: Which Potency does the source give for `O=S(=O)(O)Oc1ccc(C(c2ccc(OS(=O)(=O)O)cc2)c2ccccn2)cc1` here?
Answer: inactive

Question: Which Potency does the source give for `CC#CCC(C)[C@H](O)/C=C/[C@@H]1[C@H]2c3cccc(CCCC(=O)O)c3O[C@H]2C[C@H]1O` (stereo partly specified) here?
Answer: inactive

Question: How did the Potency turn out when `CC(C)(C)NC(=O)[C@H]1CC[C@H]2[C@@H]3CC=C4C=C(C(=O)O)CC[C@]4(C)[C@H]3CC[C@]12C` was run?
Answer: inactive

Question: With `CN1CC(O)c2cc(N=NC(N)=O)c(O)cc21` (stereo unspecified) as the compound, how does the Potency read?
Answer: inactive

Question: For `O=P(O)(O)OC(Cn1cncn1)(Cn1cncn1)c1ccc(F)cc1F`, which Potency is on record?
Answer: inactive

Question: With `CN1CCN(CCCN2c3ccccc3Sc3ccccc32)CC1` as the compound, how does the Potency read?
Answer: inactive

Question: `CCCN(CC)C(CC)C(=O)Nc1c(C)cccc1C` (stereo unspecified) was tested. Which Potency did it give?
Answer: inactive

Question: How did the Potency turn out when `COC(=O)Nc1cc(Nc2cc(NC3CC3)c3ncc(C#N)n3n2)c(Cl)c(N2CCN(C)CC2)c1` was run?
Answer: inactive

Question: Which Potency does the source give for `CC#CCC(C)[C@H](O)/C=C/[C@@H]1[C@H]2C/C(=C/CCCC(=O)O)C[C@H]2C[C@H]1O` (stereo partly specified) here?
Answer: inactive

Question: Which Potency does the source give for `CCCCCCCC(=O)CC[C@@H]1[C@@H](C/C=C\CCCC(=O)OC(C)C)[C@@H](O)C[C@H]1O` here?
Answer: inactive

Question: For `OC(CN1CCCCC1)c1cc(-c2ccccc2)on1` (stereo unspecified), which Potency is on record?
Answer: inactive

Question: With `CC(CC(c1ccccc1)c1ccccc1)NC(C)(C)C` (stereo unspecified) as the compound, how does the Potency read?
Answer: inactive

Question: With `Cc1ccc(C2(O)CCN(CCCC(=O)c3ccc(F)cc3)CC2)cc1` as the compound, how does the Potency read?
Answer: inactive

Question: With `NCCCNCCCCNC(=O)C(O)NC(=O)CCCCCCN=C(N)N` (stereo unspecified) as the compound, how does the Potency read?
Answer: inactive

Question: Which Potency does the source give for `NCCCC[C@H](NC(=O)[C@@H]1CCCN1C(=O)[C@@H]1CSSC[C@H](NC(=O)CNC(=O)CNC(=O)CN)C(=O)N[C@@H](Cc2ccc(O)cc2)C(=O)N[C@@H](Cc2ccccc2)C(=O)N[C@@H](CCC(N)=O)C(=O)N[C@@H](CC(N)=O)C(=O)N1)C(=O)NCC(N)=O` (H-GGGCYFQNCPKG-NH2; disulfide 4-9) here?
Answer: inactive

Question: How did the Potency turn out when `FC(F)(F)c1ccc(CNc2ccc(Cc3c[nH]c4ncc(Cl)cc34)cn2)cn1` was run?
Answer: inactive

Question: Which Potency does the source give for `CCCCCCCCCCCCCCCC(=O)O[C@@H]1CC(C)=C(/C=C/C(C)=C/C=C/C(C)=C/C=C/C=C(C)/C=C/C=C(C)/C=C/C2=C(C)C[C@@H](OC(=O)CCCCCCCCCCCCCCC)CC2(C)C)C(C)(C)C1` here?
Answer: inactive

Question: For `COc1ccc(C(=O)Nc2ccccc2CCC2CCCCN2C)cc1` (stereo unspecified), which Potency is on record?
Answer: inactive

Question: Which Potency does the source give for `CNC[C@@H]1CC[C@@H](N)[C@@H](O[C@H]2[C@H](O)[C@@H](O[C@H]3OC[C@](C)(O)[C@H](NC)[C@H]3O)[C@H](N)C[C@@H]2N)O1` here?
Answer: inactive

Question: With `CCCCCCCCCCCCCCCCCC(=O)[O][Al]` as the compound, how does the activity, negative = inhibition read?
Answer: -27.3% [at 4.49 µM]

Question: With `O=P(O)(O)OC(CO)CO` as the compound, how does the Potency read?
Answer: inactive

Question: With `CN=C(NC)NCc1ccccc1` as the compound, how does the Potency read?
Answer: inactive

Question: With `O=P(O)(O)C(Sc1ccc(Cl)cc1)P(=O)(O)O` as the compound, how does the activity, negative = inhibition read?
Answer: 3.51% [at 0.4 µM]

Question: `CN(C(=O)CO)c1c(I)c(C(=O)NCC(O)CO)c(I)c(C(=O)NCC(O)CO)c1I` (stereo unspecified) was tested. Which Potency did it give?
Answer: inactive

Question: Which Potency does the source give for `CN1CCN(C2=Nc3ccccc3Cc3ccccc32)CC1` here?
Answer: inactive
